Calls of active or inactive are those of the source. The calls were made as follows: active = hit-call score of the fitted dose curve at least 0.9, where 1 is the maximum; inactive = score below 0.9.
Assay: APR_HepG2_CellLoss_1hr: Apredica 1-hour HepG2 Assay for Cell Loss (AID 2282668);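 also: curves fitted both ways against DMSO so gain or loss of cells counts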
Conditions: high-content imaging
Method in brief: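 HepG2 cells were treated for 1 h with compound at 0.39–200 uM, in duplicate, in 0.5% DMSO. After formaldehyde fixation, Hoechst 33342-stained nuclei were imaged on an ArrayScan to count cells. Data were fitted bidirectionally versus DMSO.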
For CCSC(=O)N1CCCCCC1, the outcome was “inactive”. In the case of COP(=O)(OC)O/C(C)=C/C(=O)N(C)C, the outcome is reported as “inactive”. In the case of C=CCOC(=O)C(C)(C)OC(=O)c1cc(-n2c(=O)cc(C(F)(F)F)n(C)c2=O)ccc1Cl, the outcome is reported as “inactive”. For CN=C=S, the outcome was “inactive”. With Cc1cc(C)nc(Nc2ccccc2)n1 the outcome was “inactive”. With O=P(O)(O)CCCl the outcome was “inactive”. In the case of CNC(=O)N(C)c1nnc(C(C)(C)C)s1, the outcome is reported as “inactive”. For COCC(C)N(C(=O)CCl)c1c(C)csc1C (configuration not stated), the outcome was “inactive”. With CCOC(=O)C(C)OC(=O)c1cc(Oc2ccc(C(F)(F)F)cc2Cl)ccc1[N+](=O)[O-] (configuration not stated) the outcome was “inactive”. In the case of COC(=O)c1c(C(F)F)nc(C(F)(F)F)c(C2=NCCS2)c1CC(C)C, the outcome is reported as “inactive”. In the case of CC(C)Oc1cccc(NC(=O)c2ccccc2C(F)(F)F)c1, the outcome is reported as “inactive”. With CN/C(=N\[N+](=O)[O-])NCc1cnc(Cl)s1 the outcome was “inactive”. In the case of Cn1c(-c2ccccc2)cc(-c2ccccc2)[n+]1C, the outcome is reported as “inactive”. For CC(C)C1(C)N=C(c2ncccc2C(=O)O)NC1=O (configuration not stated), the outcome was “inactive”. For N#CN=C1SCCN1Cc1ccc(Cl)nc1, the outcome was “inactive”. In the case of CCCCOCN(C(=O)CCl)c1c(CC)cccc1CC, the outcome is reported as “inactive”. For CC(C)Nc1nc(Cl)nc(NC(C)C)n1, the outcome was “inactive”. For COC(=O)NC(=S)Nc1ccccc1NC(=S)NC(=O)OC, the outcome was “inactive”. In the case of CCNP(=S)(OC)O/C(C)=C/C(=O)OC(C)C (configuration not stated), the outcome is reported as “inactive”. With CS(=O)(=O)c1ccc(C(=O)C2C(=O)CCCC2=O)c([N+](=O)[O-])c1 the outcome was “inactive”. In the case of COC(=O)NS(=O)(=O)c1ccc(N)cc1, the outcome is reported as “inactive”. For CNC(=O)Oc1cccc2ccccc12, the outcome was “inactive”. For CCCCC(C#N)(Cn1cncn1)c1ccc(Cl)cc1 (configuration not stated), the outcome was “inactive”. For COC(=O)N(C(=O)N1CO[C@@]2(C(=O)OC)Cc3cc(Cl)ccc3C2=N1)c1ccc(OC(F)(F)F)cc1, the outcome was “inactive”. With CCNC(=O)NC(=O)C(C#N)=NOC the outcome was “inactive”. For Nc1c(Cl)c(Cl)nc(C(=O)O)c1Cl, the outcome was “inactive”. With Cc1c(COC(=O)[C@@H]2[C@H](/C=C(\Cl)C(F)(F)F)C2(C)C)cccc1-c1ccccc1 the outcome was “inactive”. For CO/N=C(/C1=NOCCO1)c1ccccc1Oc1ncnc(Oc2ccccc2Cl)c1F, the outcome was “inactive”. For O=C1C2CC=CCC2C(=O)N1SC(Cl)(Cl)Cl (configuration not stated), the outcome was “inactive”. For CC(C)=CC1C(C(=O)OCc2coc(Cc3ccccc3)c2)C1(C)C (configuration not stated), the outcome was “inactive”. In the case of CCOc1cc(C(C)(C)C)ccc1C1COC(c2c(F)cccc2F)=N1 (configuration not stated), the outcome is reported as “inactive”. With CC(C)N1C(=O)c2ccccc2NS1(=O)=O the outcome was “inactive”.

— PubChem BioAssay (EPA / NIEHS)
